Drawing on PubChem BioAssay (NCI), this text covers growth for eight compounds.

Some test systems named below: 786-0 renal; MALME-3M melanoma; UACC-257 melanoma; SK-MEL-2 melanoma; EKVX NSCLC; SN12C renal; TK-10 renal; ACHN renal; CAKI-1 renal; A498 renal; RPMI-8226 leukemia; OVCAR-8 ovarian; OVCAR-4 ovarian; SK-OV-3 ovarian; IGROV1 ovarian; OVCAR-3 ovarian; BT-549 breast; MDA-MB-435 melanoma; HCT-116 colon; HCC-2998 colon.
Common to all, as to experiment: NCI-60 one-dose screen, 48 h (100 = growth as untreated, 0 = no growth, -100 = all killed)
What all share (conditions): 10 µM

Structures are written as SMILES. About 83,000 compounds went through this panel and 20% of them were active in at least one assay; those are over-represented in the sample as a whole.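 Note: values are percent growth. 100 is the growth of untreated cells, values between 100 and 0 indicate rising inhibition; between -100 and 0 indicates cell death.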 Unmarked numbers belong to inactive results. Active and inactive are the calls of the source. How the source made its calls: active means growth percent below 10; inactive means the rest.

As for `CCOP(=O)(CC(F)(F)C(F)(F)F)OCC`, the growth in the assay on 786-0 renal is 15.2%; in the assay on MALME-3M melanoma, -70.4% (active); in the assay with UACC-257 melanoma, -31.4% (active); in the assay on SK-MEL-2 melanoma, 29.5%; in the assay on EKVX NSCLC it was 89.5%; in the assay on SN12C renal, 62.1%. In addition, the growth is 17% with TK-10 renal; -23.1% (active) in the assay on ACHN renal; 2.63% (active) with CAKI-1 renal; 126% in the assay on A498 renal; 7.92% (active) in the assay on RPMI-8226 leukemia; -80.2% (active) in the assay with OVCAR-8 ovarian. The growth is -14.9% (active) with OVCAR-4 ovarian; 111% in the assay on SK-OV-3 ovarian; 60.2% in the assay with IGROV1 ovarian; -61.5% (active) in the assay on OVCAR-3 ovarian; 49% in the assay on BT-549 breast; 18.4% with MDA-MB-435 melanoma. For the same compound, the growth was -70.7% (active) in the assay with HCT-116 colon and 86.3% in the assay with HCC-2998 colon.

Consider `CC1=C(COCCOC(=O)c2ccc(S(=O)(=O)F)cc2)C2=C(C)C3(CC3)[C@@](C)(O)C(=O)C2=C1`, for which the growth in the assay with 786-0 renal was -3.81% (active); with MALME-3M melanoma it was -78.2% (active); in the assay on UACC-257 melanoma, -31.6% (active); in the assay with SK-MEL-2 melanoma it was -99.4% (active); in the assay on EKVX NSCLC, -32.7% (active); in the assay with SN12C renal, -19.9% (active). In addition, the growth was 7.99% (active) in the assay with TK-10 renal; -19.3% (active) in the assay on ACHN renal; -1.85% (active) with CAKI-1 renal; -16.9% (active) with A498 renal; 76.4% in the assay with RPMI-8226 leukemia; -0.659% (active) in the assay on OVCAR-8 ovarian. For the same compound, the growth is -23% (active) with OVCAR-4 ovarian; -5.65% (active) in the assay on SK-OV-3 ovarian; -24.3% (active) with IGROV1 ovarian; 9.3% (active) in the assay on OVCAR-3 ovarian; -83% (active) in the assay on BT-549 breast; 3.24% (active) in the assay on MDA-MB-435 melanoma. The growth was 6.93% (active) with HCT-116 colon and -83.5% (active) with HCC-2998 colon.

Take `CC(C)C[C@H](NC(=O)CNC(=O)C[C@H]1O[C@@H]2OC3(C)CC[C@H]4[C@H](C)CC[C@@H]([C@H]1C)[C@@]24OO3)B(O)O`: the growth with 786-0 renal is 21%; in the assay with MALME-3M melanoma it was -56.5% (active); in the assay with UACC-257 melanoma, -56.9% (active); in the assay on SK-MEL-2 melanoma, -57.3% (active); with EKVX NSCLC, 26.7%; in the assay with SN12C renal it was -53.1% (active). Also, the growth in the assay with TK-10 renal was 12.1%; in the assay on ACHN renal, 7.48% (active); in the assay with CAKI-1 renal, 19.2%; in the assay on A498 renal it was 43.1%; with RPMI-8226 leukemia, -14.5% (active); in the assay on OVCAR-8 ovarian it was 5.76% (active). Moreover, the growth was 22.1% in the assay on OVCAR-4 ovarian; 41.6% in the assay with SK-OV-3 ovarian; 2.58% (active) with IGROV1 ovarian; -12.4% (active) in the assay on OVCAR-3 ovarian; -83.5% (active) in the assay with BT-549 breast; -61.2% (active) in the assay with MDA-MB-435 melanoma. The values for the growth in the assay on HCT-116 colon and in the assay on HCC-2998 colon were -72.3% (active) and -95.1% (active), respectively.

Take `C=CC[Se]C(=O)c1ccc(C(=O)[Se]CC=C)s1`: the growth was -96.3% (active) in the assay with 786-0 renal; -47.7% (active) with MALME-3M melanoma; -78.4% (active) in the assay on UACC-257 melanoma; -65.6% (active) in the assay with SK-MEL-2 melanoma; -89.2% (active) with EKVX NSCLC; -55.8% (active) in the assay with SN12C renal. In addition, the growth with TK-10 renal was -80% (active); in the assay with ACHN renal, -45.6% (active); with CAKI-1 renal it was -83.9% (active); in the assay with A498 renal it was -5.42% (active); with RPMI-8226 leukemia, -26.8% (active); with OVCAR-8 ovarian it was -80.5% (active). Moreover, the growth with OVCAR-4 ovarian was -67.6% (active); in the assay on SK-OV-3 ovarian, -95.2% (active); in the assay on IGROV1 ovarian, -78.9% (active); with OVCAR-3 ovarian, -92.9% (active); in the assay with BT-549 breast, -92.3% (active); in the assay with MDA-MB-435 melanoma, -82.8% (active). The values for the growth in the assay with HCT-116 colon and with HCC-2998 colon were -77.9% (active) and -85.7% (active), respectively.

`COC(=O)C[C@](O)(CCCC(C)C)C(=O)O[C@H]1C(OC)=C[C@@]23CCCN2CCc2cc4c(cc2[C@@H]13)OCO4`: the growth in the assay with 786-0 renal was 2.04% (active); in the assay with MALME-3M melanoma it was -38.5% (active); in the assay with UACC-257 melanoma it was -25.9% (active); in the assay on SK-MEL-2 melanoma it was -0.0193% (active); with EKVX NSCLC, 14.2%; in the assay with SN12C renal, 6.06% (active). The growth was 4.08% (active) in the assay on TK-10 renal; -8.49% (active) with ACHN renal; -3.49% (active) in the assay on CAKI-1 renal; -17.2% (active) in the assay on A498 renal; -20.7% (active) in the assay on RPMI-8226 leukemia; -21.3% (active) in the assay on OVCAR-8 ovarian. The growth in the assay on OVCAR-4 ovarian is -9.31% (active); in the assay with SK-OV-3 ovarian, 0.521% (active); in the assay with IGROV1 ovarian, 8.76% (active); with OVCAR-3 ovarian it was -31% (active); with BT-549 breast it was -17.8% (active); with MDA-MB-435 melanoma, 1.79% (active). For the same compound, the growth is -7.84% (active) with HCT-116 colon and -36.4% (active) in the assay on HCC-2998 colon.

As to `O=C(/C=C/c1ccccc1)c1nc2ccccc2n1Cc1ccc(F)cc1`, the growth with 786-0 renal is -88.3% (active); in the assay with MALME-3M melanoma, -28.3% (active); in the assay on UACC-257 melanoma it was -1.28% (active); in the assay with SK-MEL-2 melanoma it was 18.9%; in the assay on EKVX NSCLC, -60.5% (active); in the assay with SN12C renal it was -5.26% (active). Further, the growth in the assay on TK-10 renal is -14.3% (active); with ACHN renal, -55% (active); in the assay with CAKI-1 renal, 31.2%; with A498 renal, 106%; in the assay with RPMI-8226 leukemia, -38% (active); with OVCAR-8 ovarian, 4.71% (active). Also, the growth is 47.7% with OVCAR-4 ovarian; 64.9% in the assay with SK-OV-3 ovarian; -32.9% (active) in the assay on IGROV1 ovarian; -47.5% (active) with OVCAR-3 ovarian; -65% (active) with BT-549 breast; -29.3% (active) in the assay on MDA-MB-435 melanoma. Also, the growth with HCT-116 colon is -87.4% (active); in the assay with HCC-2998 colon, -95.8% (active).

Consider `O=C(/C=C/c1ccc(Cl)cc1Cl)c1nc2ccccc2n1Cc1ccc(Br)cc1`, for which the growth is 32.6% in the assay on 786-0 renal; 84% in the assay with MALME-3M melanoma; 84.4% in the assay with UACC-257 melanoma; 97.2% in the assay on SK-MEL-2 melanoma; 61.6% with EKVX NSCLC; 75.7% in the assay with SN12C renal. The growth in the assay with TK-10 renal was 99.8%; in the assay on ACHN renal it was 71.3%; in the assay on CAKI-1 renal, 65.1%; in the assay on A498 renal, 103%; in the assay on RPMI-8226 leukemia it was 2.18% (active); in the assay with OVCAR-8 ovarian, 80.6%. For the same compound, the growth in the assay on OVCAR-4 ovarian was 73.7%; in the assay on SK-OV-3 ovarian it was 92.9%; in the assay on IGROV1 ovarian it was 68.4%; with OVCAR-3 ovarian, 68.4%; in the assay with BT-549 breast, 59.2%; in the assay on MDA-MB-435 melanoma it was 79.2%. In addition, the growth in the assay on HCT-116 colon is 25.8%; in the assay on HCC-2998 colon, 70.4%.

Turning to `COc1ccc2cc([C@H](C)C(=O)[Se]CCC#N)ccc2c1`, the growth in the assay with 786-0 renal is -83.9% (active); in the assay with MALME-3M melanoma it was -44.7% (active); with UACC-257 melanoma, -76.9% (active); with SK-MEL-2 melanoma, -42.1% (active); with EKVX NSCLC it was -83.7% (active); in the assay on SN12C renal it was -16.8% (active). Also, the growth with TK-10 renal is -90.4% (active); in the assay with ACHN renal it was -50% (active); with CAKI-1 renal, -94% (active); with A498 renal, -71.1% (active); in the assay on RPMI-8226 leukemia, -17.8% (active); in the assay on OVCAR-8 ovarian it was -82.9% (active). For the same compound, the growth in the assay with OVCAR-4 ovarian is -44.3% (active); in the assay with SK-OV-3 ovarian, -70.6% (active); in the assay on IGROV1 ovarian, -51.7% (active); with OVCAR-3 ovarian, -61% (active); with BT-549 breast, -8.75% (active); with MDA-MB-435 melanoma it was -69.7% (active). In addition, the results for the growth in the assay on HCT-116 colon and in the assay with HCC-2998 colon were -62% (active) and 10.1%, respectively.
